Results: PubChem BioAssay (EPA / NIEHS)
Active and inactive are the calls of the source. Rule for the calls: active = hit-call score of the fitted dose curve at least 0.9, where 1 is the maximum; inactive = score below 0.9.

Read-out: E-selectin (Homo sapiens) (UniProt P16581)
Test: BSK_SAg_Eselectin: BioMAP Diversity Plus: SAg Assay for Eselectin Biomarker Activity (AID 2283091)
Conditions: primary human HUVEC with PBMC; actives raise or lower the signal
Procedure: BSK_SAg is a cell-based, multiplexed-readout assay that uses umbilical vein endothelium and peripheral blood mononuclear cells, a human vascular primary cell co-culture, with measurements taken at 24 hours after chemical dosing in a 96-well plate.BSK_SAg_Eselectin is an assay component measured in the BSK_SAg assay. It measures E-selectin antibody related to regulation of gene expression using ELISA technology.Data from the assay component BSK_SAg_Eselectin was analyzed into 1 assay endpoint. This assay endpoint, BSK_SAg_Eselectin, was analyzed with bidirectional fitting relative to DMSO as the negative control and baseline of activity. Using a type of binding reporter, gain or loss-of-signal activity can be used to understand changes in the signaling as they relate to the gene SELE. Furthermore, this assay endpoint can be referred to as a primary readout, because this assay has produced multiple assay endpoints where this one serves a signaling function. To generalize the intended target to other relatable targets, this assay endpoint is annotated to the cell adhesion molecules intended target family, where the subfamily is selectins.
The levels of cell surface (or secreted, indicated by the prefix "s") biomarker endpoints were measured by ELISA. Overt cytotoxicity to cells in confluent adherent cultures (all systems other than the BT system) was assessed by measuring total protein levels using sulforhodamine B (SRB) staining in parallel cultures at the time of biomarker measurements, indicated as SRB endpoints. For proliferation assays for adherent cell types, individual cell types are cultured at sub-confluence and relative cell numbers quantified by SRB staining at time points optimized for each system (48 h: 3C and CASM3C systems; 72 h: BT and HDF3CGF systems; 96 h: SAg system). SRB was performed by staining cells with 0.1% SRB after fixation with 10% TCA and reading wells at 560 nm.Viability and proliferation of PBMC (T cells) was quantified by Alamar Blue reduction for the SAg and BT systems. For PBMC viability (referred to as PBMC Cytotoxicity within the assay endpoint names), cells were plated (75,000/well in a 96-well plate) and then chemical samples added for 1 h before addition of activators, SEB and TSST-1 (20 ng/mL final concentration each). Cells were incubated for 90 h. Then, Alamar Blue (20 uL/well) (Invitrogen, Cat DAL1100) was added for 6 h, and the plates were read with a fluorescence microplate reader at 546/580 nm (excitation/emission). For PBMC proliferation, cells were plated and activated as above but incubated for only 16 h prior to addition of Alamar Blue. Plates were read after 6 h.

E-selectin (Homo sapiens), sequence (P16581 whole entry, looked up): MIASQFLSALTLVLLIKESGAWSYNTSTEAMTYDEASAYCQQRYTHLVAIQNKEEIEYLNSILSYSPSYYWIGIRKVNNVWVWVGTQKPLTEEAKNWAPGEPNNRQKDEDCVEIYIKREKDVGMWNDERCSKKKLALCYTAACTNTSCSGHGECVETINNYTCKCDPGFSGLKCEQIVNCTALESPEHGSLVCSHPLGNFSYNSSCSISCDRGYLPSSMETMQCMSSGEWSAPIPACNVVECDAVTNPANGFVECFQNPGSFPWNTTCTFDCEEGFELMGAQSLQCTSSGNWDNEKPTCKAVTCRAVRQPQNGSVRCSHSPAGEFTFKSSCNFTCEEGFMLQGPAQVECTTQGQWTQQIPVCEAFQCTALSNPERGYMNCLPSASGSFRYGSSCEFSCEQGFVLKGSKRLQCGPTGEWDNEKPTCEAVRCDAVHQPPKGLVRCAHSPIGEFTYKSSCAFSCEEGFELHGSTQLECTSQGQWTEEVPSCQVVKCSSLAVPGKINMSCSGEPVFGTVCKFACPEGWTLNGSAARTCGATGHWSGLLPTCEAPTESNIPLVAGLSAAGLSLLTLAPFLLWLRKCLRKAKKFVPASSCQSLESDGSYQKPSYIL

| SMILES | outcome | AC50 |
| --- | --- | --- |
| O=C(O)c1cccnc1 | inactive | – |
| CCCCCCCC(=O)OC | inactive | – |
| NC=O | inactive | – |
| COC(=O)CCC(=O)OC | inactive | – |
| CC(C)(C)c1ccccc1 | inactive | – |
| O=C(Oc1ccccc1)c1cccc(C(=O)Oc2ccccc2)c1 | inactive | – |
| O=C(N[C@@H](c1ccccc1)[C@@H]1CCCCN1)c1cccc(C(F)(F)F)c1Cl | – | 12.3 µM (active) |
| COC(=O)[C@H]1[C@H]2C[C@@H]3c4[nH]c5cc(OC)ccc5c4CCN3C[C@H]2C[C@@H](OC(=O)c2cc(OC)c(OC)c(OC)c2)[C@@H]1OC | inactive | – |
| CCCCCCCCCC[N+](C)(C)[O-] | inactive | – |
| CC(=O)CC(c1ccccc1)c1c(O)c2ccccc2oc1=O (stereo not given) | inactive | – |
| O=C1NC(=O)C(c2ccccc2)(c2ccccc2)N1 | inactive | – |
| CCN(CC)CCOc1ccc(C(=C(Cl)c2ccccc2)c2ccccc2)cc1 | – | 13.5 µM (active) |
| CCCC[C@H]1CN(CC2CCOCC2)C(=O)OC12CCN(C1(C)CCN(C(=O)c3c(C)ncnc3C)CC1)CC2 | inactive | – |
| O=Cc1ccccc1C=O | inactive | – |
| Cc1ccc(C(C)(C)C)c(O)c1 | inactive | – |
| OCC(CO)n1cnc(-c2ccc(F)cc2)c1-c1ccnc(Oc2ccccc2)n1 | inactive | – |
| C/C=C/c1ccc(OC)cc1 | inactive | – |
| O=C(O)CC(O)(CC(=O)O)C(=O)O | inactive | – |
| CSc1ccc(Oc2ccc(S(N)(=O)=O)cc2CN(C)C)cc1C | inactive | – |
| C=CCc1ccc(OC)c(OC)c1 | inactive | – |

| SMILES | outcome | AC50 |
| --- | --- | --- |
| CCCCCCCCCCCCCCCCO | inactive | – |
| Cc1cc(SC2=C(O)C[C@@](CCc3ccc(N)cc3)(C(C)C)OC2=O)c(C(C)(C)C)cc1CO | inactive | – |
| CS(=O)(=O)c1ccc([C@@H](C[C@H]2CCC(=O)C2)C(=O)Nc2cnccn2)cc1Cl | inactive | – |
| COc1ccc(C(=O)Nc2nc3ccccc3c(NCc3ccccc3)c2C#N)cc1 | inactive | – |
| O=C(O)c1[nH]n(-c2ccc(S(=O)(=O)O)cc2)c(=O)c1N=Nc1ccc(S(=O)(=O)O)cc1 | inactive | – |
| CC(=O)O[C@]1(C(C)=O)CC[C@H]2[C@@H]3C=C(Cl)C4=CC(=O)[C@@H]5C[C@@H]5[C@]4(C)[C@H]3CC[C@@]21C | inactive | – |
| CN(C)CCCN1c2ccccc2Sc2ccc(Cl)cc21 | – | 27.7 µM (active) |
| CC(=O)[C@@]1(O)CC[C@H]2[C@@H]3CCC4=CC(=O)CC[C@]4(C)[C@H]3CC[C@@]21C | inactive | – |
| CC(C)NCC(O)c1ccc(O)c(O)c1 (stereo not given) | inactive | – |
| CCc1cc(C2=C(C(=O)O)N(c3ccccc3C(F)(F)F)S(=O)(=O)c3ccccc32)cc2c1OCO2 | inactive | – |
| CCCCC(CC)COP(=O)(OCC(CC)CCCC)OCC(CC)CCCC (stereo not given) | inactive | – |
| c1ccc2occc2c1 | inactive | – |
| O=C1c2c(O)cccc2Cc2cccc(O)c21 | inactive | – |
| O=C1O[C@H]([C@H](O)CO)C(O)=C1O | inactive | – |
| Cc1cc(Cc2ccc(N)c(C)c2)ccc1N | – | 5.1 µM (active) |
| Cc1c(C)c2c(c(C)c1O)CCC(C)(COc1ccc(CC3SC(=O)NC3=O)cc1)O2 (stereo not given) | – | 31.9 µM (active) |
| O=[Si]=O | inactive | – |
| N[C@@H](Cc1c[nH]c2ccccc12)C(=O)O | inactive | – |
| CC1(C)C(=O)NC(=O)N1CO | inactive | – |
| Oc1ccc(O)cc1 | – | 23.9 µM (active) |
